Assay results taken from PubChem BioAssay (NCI).
Several values for one entry are separate records, joined by “and”; a condition that tells them apart may be missing. Equal entries are not always repeated. This is part of a sample that, as a whole, favours compounds with a hit. Of some 83,000 tested, about 20% had one in any assay.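 Cell lines were cultured in 96-well plates, exposed to a single compound concentration, and assessed for percent growth 48 hours later.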 Activity calls are given as the source filed them.

These compounds were tested on HS 578T breast (assay: NCI-60 one-dose screen, 48 h (100 = growth as untreated, 0 = no growth, -100 = all killed)). Settings: 1 µM.
Description: Growth inhibition of the HS 578T human tumor cell line is measured as a screen for anti-cancer activity. Cells are grown in 96 well plates and exposed to the test compound for 48 hours. Compounds are tested at a single concentration, which is 10^-5 M for most compounds. The reported endpoint is percent growth (GI% or GIPRCNT), where numbers from 0 - 100% represent growth inhibition, and numbers from -100% - 0 represent cell death. For example, a value of 40 represents 60% growth inhibition. A value of 0 means no net growth occurred over the course of the experiment. A value of -40 indicates 40% of cells at the beginning of the experiment died by the end of the experiment. A value of -100 means all cells are dead at the end of the experiment.
NCI-60 Human Tumor Cell Lines Screen was performed using the standard one-dose NCI protocol, which is described in more detail at https://dtp.cancer.gov/discovery_development/nci-60/default.htm.
Compounds with GIPRCNT values below 10 were considered active. Activity score was based on GIPRCNT using the following formula: […]
Score is 0 for GIPRCNT values of 100 or above, 50 for GIPRCNT values of 0, and 100 for GIPRCNT values of -100.
`CNC(=O)c1cc(Oc2ccc(CC(=O)Nc3cc(C(C)(C)C)nn3C)cc2)ccn1` was tested, and the growth was 81.4% (inactive).

Same assay, conditions: 10 µM
For `Cc1[nH]c(-c2nc3ccccc3[nH]2)c(C)c1C(=O)NC(C)C1CCCCC1` (stereo unspecified), the growth was 82.8% (inactive).
For `CC#C[C@]1(O)CC[C@H]2[C@@H]3CCC4=CC(=O)CCC4=C3[C@@H](c3ccc4c(c3)OCO4)C[C@@]21C`, the growth was 79% (inactive).
With `CNC(=O)c1cc(Oc2ccc(CC(=O)Nc3cc(C(C)(C)C)nn3C)cc2)ccn1` the growth was 65.4% (inactive).

Same assay, conditions: 10 µM unless noted
`O=C(O)CSCc1nc2ccccc2[nH]1` was tested, and the growth was 102% (inactive).
With `CN(C)c1ccc(C(Cc2ccc3ccccc3n2)Cc2ccc3ccccc3n2)cc1` the growth was 70% (inactive) and 93% (inactive).
For `CO/N=C/C=C\C(=O)N/C=C/C[C@H]1/C=C/[C@H](O)/C=C\C=C\c2cccc(O)c2C(=O)O1`, the growth was 50.9% (inactive) and 57.1% (inactive).
With `O=C1OC2(c3ccccc31)c1ccc(O)c(O)c1Oc1c2ccc(O)c1O` the growth was 112% (inactive) and 132% (inactive).
`CN1C(=O)C(N=Nc2ccc([N+](=O)[O-])cc2)SC1=S` (stereo unspecified) was tested, and the growth was 72.6% (inactive) and 71% (inactive).
In the case of `O=C1c2c(O)cc(O)cc2OC(c2ccc(O)c(O)c2)C1O` (stereo unspecified), the growth is reported as 109% (inactive).
`CCOc1ccc2cc(-c3nn(CC4CCN(C)CC4)c4ncnc(N)c34)ccc2c1` was tested, and the growth was 79.3% (inactive) and 35.8% (inactive).
For `CC1(c2ccc3ccccc3c2)CCC(=O)O1` (stereo unspecified), the growth was 125% (inactive).
For `Cc1ccc(S(=O)(=O)NCN2C(=O)c3ccccc3C2=O)cc1`, the growth was 108% (inactive).
In the case of `C1CCCCNCCC1`, the growth is reported as 110% (inactive).
In the case of `NCCSC(C[N+](=O)[O-])c1ccccc1Cl` (stereo unspecified), the growth is reported as -1.76% (active).
For `CNC(=O)c1cccc(-c2ccc3c(N4CCOC[C@@H]4C)nc(N4CCOC[C@@H]4C)nc3n2)c1`, the growth was -31.1% (active).
`COc1ccc(S(=O)(=O)N2CCOCC2)cc1NC(=O)c1[nH]c(C)c2c1CCCCC2=O` was tested, and the growth was 91.8% (inactive) and 23.1% (inactive).
In the case of `O=S(=O)(Nc1ccccc1)C1CCCCC1`, the growth is reported as 123% (inactive) and 108% (inactive).
For `Cn1c(SSc2ccc(-c3cccnc3)n2C)ccc1-c1cccnc1`, the growth was 104% (inactive).
With `CCC(O)c1ccccc1` (stereo unspecified) the growth was 81.8% (inactive) and 93.6% (inactive).
In the case of `COC(=O)[C@H]1CCCN1C(=O)C1CCCN1C(=O)[C@@H](Cc1ccccc1)NC(=S)Nc1cc(C(F)(F)F)cc(C(F)(F)F)c1` (stereo partly specified), the growth is reported as 105% (inactive) and 98.2% (inactive).
For `CN1CCN(CCC=C2c3ccccc3Sc3ccc(S(=O)(=O)N(C)C)cc32)CC1`, the growth was 52.5% (inactive) and 65.4% (inactive).
In the case of `Nc1nc(SC/C=C/CCl)c2[nH]cnc2n1`, the growth is reported as 112% (inactive) and 125% (inactive).
For `CC1=NN(c2ccccc2)C(=O)C1C(=O)c1ccccc1` (stereo unspecified), the growth was 127% (inactive).
`CC1=C(/C=C/C(C)=C/C=C/C(C)=C/C(=O)Nc2ccc(O)cc2)C(C)(C)CCC1` was tested, and the growth was 63.3% (inactive).
In the case of `COc1cc2nc(N3CCC[C@@H](NC(=O)C4COc5ccccc5O4)C3)nc(N)c2cc1OC` (stereo partly specified), the growth is reported as 110% (inactive) and 109% (inactive).
In the case of `CCOC(=O)Nc1nc2ccccc2[nH]1`, the growth is reported as 11.2% (inactive).
For `Fc1ccccc1Nc1n[nH]c(=S)s1`, the growth was 107% (inactive).
For `CCCCCCCCCCCCCCCCOc1ccc(C)cc1`, the growth was 110% (inactive).
For `CC(=O)c1ccc2c(c1)N(CCCN1CCN(CCO)CC1)c1ccccc1S2`, the growth was 87.6% (inactive) and -20.1% (active).
In the case of `O=C(/C=C\c1ccnc2ccccc12)c1ccc([N+](=O)[O-])cc1`, the growth is reported as 107% (inactive) and 88.6% (inactive).
For `CC(CN=Cc1ccccc1O)N=Cc1ccccc1O` (stereo unspecified), the growth was 90.7% (inactive).
For `CC(C)N=c1cc2n(-c3ccc(Cl)cc3)c3ccccc3nc-2cc1Nc1ccc(Cl)cc1`, the growth was -13.2% (active) and 13.1% (inactive).
`COc1ccccc1/C=N\N=C(N/N=C/c1ccccc1OC)N/N=C/c1ccccc1OC` was tested, and the growth was 99.5% (inactive) and 33.8% (inactive).
`Nc1ccccc1SC1CC(=O)N(c2cccc3ccccc23)C1=O` (stereo unspecified) was tested, and the growth was 97.9% (inactive).
With `Oc1nc(NCCc2ccccc2)sc1/C=C1\C=Nc2ncccc21` the growth was 8.82% (active) and 8.78% (active).
For `O=C(Cc1cccc2ccccc12)N/N=C/c1ccc2c(c1)CCC2`, the growth was 85.3% (inactive).
With `COc1ccc(CCN(C)CCCC(C#N)(c2ccc(OC)c(OC)c2)C(C)C)cc1OC` (stereo unspecified) the growth was 99.8% (inactive) and 88.1% (inactive) and 93.6% (inactive).

Same assay, conditions: 30 µM
With `CNC(=O)c1cc(Oc2ccc(CC(=O)Nc3cc(C(C)(C)C)nn3C)cc2)ccn1` the growth was 83.5% (inactive).

Same assay, conditions: 100 µM
For `Cc1[nH]c(-c2nc3ccccc3[nH]2)c(C)c1C(=O)NC(C)C1CCCCC1` (stereo unspecified), the growth was -39% (active).
In the case of `CC#C[C@]1(O)CC[C@H]2[C@@H]3CCC4=CC(=O)CCC4=C3[C@@H](c3ccc4c(c3)OCO4)C[C@@]21C`, the growth is reported as 0.161% (active).
